Sampled rows, rich in hits. Any-hit rate of the full collection: about 18%.
PLK1 PBD inh – PLK1 (human) polo-box domain binding inhibition | Plk1 PBD binding of FITC phosphopeptide, fluorescence polarization | Potency, µM, inactives show max response, negative = inhibition, usual class: inhibitors | 360,000 tested, 2.8% active | AID 720504; further: series mostly up to about 57 µM; nearly all actives have a fitted effect of over 65% in size
Target sequence (P53350 whole entry, looked up, the tested form may be a part): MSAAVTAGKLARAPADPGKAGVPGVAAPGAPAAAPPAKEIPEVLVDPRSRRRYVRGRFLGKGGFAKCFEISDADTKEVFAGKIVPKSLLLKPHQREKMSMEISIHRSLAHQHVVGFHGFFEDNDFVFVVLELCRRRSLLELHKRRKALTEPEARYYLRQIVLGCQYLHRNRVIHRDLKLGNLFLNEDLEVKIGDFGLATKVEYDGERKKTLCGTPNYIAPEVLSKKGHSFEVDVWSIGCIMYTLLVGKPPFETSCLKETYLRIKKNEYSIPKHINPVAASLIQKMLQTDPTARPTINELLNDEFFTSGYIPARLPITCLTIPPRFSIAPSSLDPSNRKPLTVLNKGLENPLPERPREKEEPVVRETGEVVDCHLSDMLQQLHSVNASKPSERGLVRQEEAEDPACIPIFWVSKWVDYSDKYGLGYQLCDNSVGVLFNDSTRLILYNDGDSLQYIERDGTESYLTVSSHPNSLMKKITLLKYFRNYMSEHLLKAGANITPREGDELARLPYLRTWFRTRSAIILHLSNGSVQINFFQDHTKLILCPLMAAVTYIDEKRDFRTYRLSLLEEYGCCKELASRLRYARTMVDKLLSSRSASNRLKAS
TDP1 cell CPT – DT40-hTDP1 cell growth loss with CPT; chicken DT40 Tdp1-/-;hTDP1 cells + 20 nM CPT, ATP luminescence, 48 h; Potency, µM (highest dose often 46.2 µM), for the others: at the top dose activity change, negative = growth inhibition, most hits filed as inhibitors; 420,000 tested, 12% active; further: nearly all actives have a fitted effect of over 55% in size
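Chicken DT40 Tdp1-/- cells complemented with human TDP1, 400 cells/well, exposed to compounds plus 20 nM camptothecin for at least 48 h at 37 C; viability read as ATP content by CellTiter-Glo luminescence.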
DT40 TDP1 no CPT – qHTS for Inhibitors of human tyrosyl-DNA phosphodiesterase 1 (TDP1): qHTS in cells in absence of CPT; DT40 Tdp1-/- hTDP1 cells, no CPT, ATP luminescence, 48 h; Potency, µM (top dose mostly 46.2 µM), inactives show at the highest dose activity change, negative = growth inhibition, actives largely listed as inhibitors; 420,000 tested, 15% active; further: nearly all actives have a fitted effect of over 55% in size
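Growth of hTDP1-complemented DT40 Tdp1-knockout cells is measured by ATP luminescence after at least 48 hr compound exposure at 37 °C, with DMSO substituting for the 20 nM CPT used in the parallel screen.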
VDR inhibitor – inhibitors of human vitamin D receptor; VDR-SRC2-3 peptide fluorescence polarization, 2 h; AID 504847; P11473; 400,000 tested, 0.93% active; Potency, µM, without a hit: max response, negative = inhibition, usual class: inhibitors
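Measured by FP: displacement of SRC2-3 coactivator peptide from VDR by library compounds, following a two-hour ambient incubation.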
GCN5L2 inh – inhibitors of human GCN5L2 histone acetyltransferase | Potency, µM (series often up to 58.9 µM), inactives show at the top dose activity change, negative = inhibition, usual class: inhibitors | GCN5L2 HAT assay, ThioGlo1 CoA-SH fluorescence | 390,000 tested, 0.21% active | Q92830
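qHTS, 1536-well. 20nM enzyme, pH 7.5 HEPES/EDTA/Tween-20 buffer; 15 min compound preinc., RT. Start: 75uM H3(1-25), 70uM AcCoA, 50uM ThioGlo1. Read Ex340/Em540 at t=0 (autofluorescence flag) and t=20 min.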
TDP1 inh – inhibitors of human tyrosyl-DNA phosphodiesterase TDP1; Potency, µM (series often up to 130 µM), for the others: top-dose activity change, negative = inhibition, usual class: inhibitors; recombinant TDP1, AlphaScreen DNA substrate cleavage; 350,000 tested, 0.28% active; further: nearly all actives have a fitted effect of over 40% in size
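Here, a 5' biotin and 3' phosphotyrosine-FITC DNA oligonucleotide reports Tdp1 activity: intact substrate bridges AlphaScreen beads, while cleavage leaves a 3' phosphate and drops signal. All incubations at room temperature.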
* marks the source's active call; other numbers are inactive results; ? = inconclusive; / = no result given; [ ] = dose if it differs, or a comment. The call rests on the fitted dose curve; in most records, active means well fitted curve in the direction sought with a large enough effect; inconclusive means small, poorly fitted or top-dose-only effect, or another doubt; inactive means no such curve, though single readings can be large; an effect the other way counts as inactive or inconclusive. On the % scale 0 is the no-effect control and ±100 the full control effect; potency means the concentration at half of the fitted maximal effect.

SMILES	PLK1 PBD inh	TDP1 cell CPT	DT40 TDP1 no CPT	VDR inhibitor	GCN5L2 inh	TDP1 inh
O=C(NCC(c1ccccc1)N1CCCC1)C1CCN(C(=O)Nc2ccccc2)CC1 (configuration not stated)	1.3%	-5.8%	-25.9%	-12.1%	-1.6%	7.8%
CCOc1ccc(CCN2C(=S)N([C@@H](Cc3ccccc3)CN3CCC[C@@H]3CN3C(=S)NC[C@@H]3Cc3ccc(O)cc3)C[C@@H]2CC(C)C)cc1	-0.9%	9.2µM*	9.2µM*	/	/	/
O=C(NCCCN1CCN(c2ccccc2F)CC1)c1ccc2nc(CCc3ccccc3)oc2c1	/	20.6µM*	14.6µM*	2.0%	-8.7%	3.0%
COc1ccc(C(=O)N2CCCCC2CCN2CCOCC2)cc1 (configuration not stated)	/	-19.8%	-10.5%	11.2%	3.5%	0.0%
NC(=O)C1(N2CCCCC2)CCN(C2CC(=O)N(Cc3cccs3)C2=O)CC1 (configuration not stated)	-11.2%	17.2%	-4.4%	-0.1%	-7.3%	9.1%
Cc1ccc(-c2csc3ncnc(Oc4cccc5ccc(C)nc45)c23)cc1	-4.1%	?	20.6µM*	-9.3%	0.0%	-2.7%
COc1ccc(NC(=O)C2CC(=O)OC23CCCCC3)cc1 (configuration not stated)	-6.3%	-20.5%	-20.9%	18.3%	-0.4%	1.1%
CC(C)(C)NC(=O)N1CCN(c2nc3ccc(Cl)cc3s2)CC1	3.2%	23.1µM*	18.4µM*	-13.3%	-8.2%	/
CC(C)(C)c1ccc(CC(=O)N2CCC2(C)C(=O)NCc2ccc(Cl)cc2)cc1 (configuration not stated)	-2.5%	?	20.6µM*	/	/	/
COc1ccccc1-c1noc(CCCC(=O)Nc2cccc(C(F)(F)F)c2)n1	/	?	18.4µM*	4.8%	-3.6%	3.8%
CCOC(=O)N1CCC(NC(=O)c2ccc3c(c2)N(Cc2cc(C)ccc2C)C(=O)c2ccccc2S3(=O)=O)CC1	/	?	11.6µM*	-3.5%	-8.9%	8.1%
CCn1c(-c2ccccc2F)nc2cc(NC(C)=O)cc(C(=O)N3CCCCC3c3nccn3C)c21 (configuration not stated)	/	2.3%[9.04 µM]	-1.0%	/	/	/
CCCn1c2ccccc2c2cnn(CC(=O)Nc3ccccc3OC)c(=O)c21	/	23.1µM*	14.6µM*	7.2%	-7.9%	-2.8%
Cc1ccc(-n2c(=O)c3cc4c(=O)n(-c5ccc(C)c(C)c5)c(=O)c4c(C(=O)c4ccc(C(=O)O)cc4)c3c2=O)cc1C	29.9µM*	-8.8%	3.8%	?	-20.9%	5.6%
COc1ccc(N2CCN(C(=O)C3CCN(S(=O)(=O)c4cn(C)cn4)CC3)CC2)cc1	/	-4.9%	3.3%	7.7%	33.9%	-3.8%
COC(=O)Cn1c(CN2CCOCC2)nc2c1c(=O)n(C)c(=O)n2C	-0.1%	7.5%	-8.4%	-12.0%	-1.0%	/
CCCC(=O)Nc1cc(S(=O)(=O)N2CCCCC2)ccc1N1CCOCC1	-7.0%	-2.9%	2.3%	-2.8%	-7.0%	0.3%
CCC(CO)Oc1cc(NC(=O)c2cccc(OC)c2)c2ncn(C(C)C)c2c1 (configuration not stated)	-3.0%	?	?	-13.3%	-17.7%	/
CCOc1ccc(NC(=O)c2c(Nc3ccccc3C)sc(C(=O)c3ccccc3)c2N)cc1	/	?	11.6µM*	17.8%	-12.6%	14.2%
c1ccc(OCc2nnc(-c3ccccc3)o2)cc1	-0.5%	-0.1%	-14.0%	4.4%	2.3%	-3.5%
